Results from PubChem BioAssay (EPA / NIEHS).
“And” between values parts separate entries of the source, which are not always exact repeats. Identical values can stand only once. Inconclusive results are not listed. Some compounds were tested as several samples or in several runs, with calls that do not always agree. The source made the active and inactive calls. Rule for the calls, unless noted: active = hit-call score of the fitted dose curve at least 0.9, where 1 is the maximum; inactive = score below 0.9.

Assays:
[1] = ATG_M_06_TRANS: Attagene TRANS-FACTORIAL HepG2 Assay for M06 Transcription Factor (Internal Marker) (AID 2282983; active = hit-call score of the fitted dose curve at least 0.9, where 1 is the maximum;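 note: reporter transcript level by RT-PCR then capillary electrophoresis fluorescence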); details: HepG2 Attagene TRANS M06 internal marker reporter
Outline: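 Background control endpoint: reporter mRNA from transiently transfected HepG2 after 24 h dosing, detected by RT-PCR with capillary electrophoresis fluorescence. Analysed for gain versus DMSO.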

[2] = target: Nuclear receptor subfamily 4 group A member 2 (Homo sapiens) (UniProt P43354); experiment: ATG_NURR1_TRANS: Attagene TRANS-FACTORIAL HepG2 Assay for human Nuclear Receptor Related Protein 1 (NURR1) (AID 2282985; active = hit-call score of the fitted dose curve at least 0.9, where 1 is the maximum); details: HepG2 Attagene TRANS reporter, mRNA readout
Nuclear receptor subfamily 4 group A member 2 (Homo sapiens), sequence (P43354 whole entry, looked up, the tested form may be a part): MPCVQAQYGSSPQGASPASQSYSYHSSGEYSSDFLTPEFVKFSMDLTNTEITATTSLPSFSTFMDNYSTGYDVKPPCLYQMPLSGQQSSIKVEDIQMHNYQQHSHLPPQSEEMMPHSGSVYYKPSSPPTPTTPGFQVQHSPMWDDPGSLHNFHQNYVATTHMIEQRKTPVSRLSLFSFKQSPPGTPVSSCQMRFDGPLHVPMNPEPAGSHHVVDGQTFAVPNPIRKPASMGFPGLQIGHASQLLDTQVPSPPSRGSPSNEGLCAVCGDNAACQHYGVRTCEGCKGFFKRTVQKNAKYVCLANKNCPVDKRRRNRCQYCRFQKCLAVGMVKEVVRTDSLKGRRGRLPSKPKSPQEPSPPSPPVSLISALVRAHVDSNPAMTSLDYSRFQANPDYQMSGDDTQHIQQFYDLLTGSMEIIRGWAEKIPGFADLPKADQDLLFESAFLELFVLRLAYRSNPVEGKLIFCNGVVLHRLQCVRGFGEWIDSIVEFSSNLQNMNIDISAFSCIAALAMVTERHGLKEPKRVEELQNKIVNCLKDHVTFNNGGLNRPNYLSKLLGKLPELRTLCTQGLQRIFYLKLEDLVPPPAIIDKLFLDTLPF
Outline: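 Reporter transcript induction, measured by RT-PCR with fluorescent labelling, HpaI digestion and capillary electrophoresis, after 24 hr dosing of human HepG2 cells transiently expressing an exogenous NR-Gal4 fusion with GAL4-UAS-driven reporters; DMSO as baseline.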

[3] = target: Transcriptional activator Myb (Homo sapiens) (UniProt P10242); experiment: ATG_Myb_CIS: Attagene CIS-FACTORIAL HepG2 Assay for human Myeloblastosis (Myb) Proto-Oncogene Transcription Factor (AID 2282986); details: HepG2 Attagene CIS-FACTORIAL Myb reporter transcription; actives raise or lower the signal
Transcriptional activator Myb (Homo sapiens), sequence (P10242 whole entry, looked up): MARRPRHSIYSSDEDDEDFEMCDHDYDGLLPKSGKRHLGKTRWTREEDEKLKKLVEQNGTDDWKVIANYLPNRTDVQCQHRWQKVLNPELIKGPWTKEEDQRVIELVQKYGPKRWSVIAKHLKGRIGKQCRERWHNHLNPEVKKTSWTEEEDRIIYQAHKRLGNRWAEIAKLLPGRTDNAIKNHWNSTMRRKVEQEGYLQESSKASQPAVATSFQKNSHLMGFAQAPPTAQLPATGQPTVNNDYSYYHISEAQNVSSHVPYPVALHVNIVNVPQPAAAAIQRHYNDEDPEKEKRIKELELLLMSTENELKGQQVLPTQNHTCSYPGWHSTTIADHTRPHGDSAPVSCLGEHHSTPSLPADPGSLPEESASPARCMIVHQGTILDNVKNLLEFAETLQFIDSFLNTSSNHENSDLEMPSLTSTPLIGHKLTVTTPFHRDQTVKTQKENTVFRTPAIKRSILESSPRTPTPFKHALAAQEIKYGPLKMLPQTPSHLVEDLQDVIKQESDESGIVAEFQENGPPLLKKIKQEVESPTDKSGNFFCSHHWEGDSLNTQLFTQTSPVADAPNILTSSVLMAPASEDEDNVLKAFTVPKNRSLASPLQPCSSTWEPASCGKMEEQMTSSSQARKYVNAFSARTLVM
Outline: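 HepG2 cells were transiently transfected with cis-regulated multiple reporter transcription units reflecting endogenous Myb activity, then exposed to compound for 24 hours. Reporter mRNA was measured by RT-PCR with capillary electrophoresis; bidirectional fitting versus DMSO baseline.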

[4] = ATG_NFI_CIS: Attagene CIS-FACTORIAL HepG2 Assay for human Nuclear Factor I (NFI) (AID 2282989); details: HepG2 cis-regulatory reporter, NFI response element transcription; actives raise or lower the signal
Outline: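 Transfected HepG2 liver cells, exposed 24 h, supplied total RNA for oligo(dT) reverse transcription and reporter-specific PCR. Labelled, HpaI-cut fragments were sized by capillary electrophoresis; DMSO set the baseline for bidirectional fitting.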

[5] = target: Myc proto-oncogene protein (Homo sapiens) (UniProt P01106); experiment: ATG_Myc_CIS: Attagene CIS-FACTORIAL HepG2 Assay for human Myelocytomatosis (Myc) Proto-Oncogene Transcription Factor (AID 2282990); details: HepG2, Attagene cis-reporter transcription factor activity; actives raise or lower the signal
Myc proto-oncogene protein (Homo sapiens), sequence (P01106 whole entry, looked up, the tested form may be a part): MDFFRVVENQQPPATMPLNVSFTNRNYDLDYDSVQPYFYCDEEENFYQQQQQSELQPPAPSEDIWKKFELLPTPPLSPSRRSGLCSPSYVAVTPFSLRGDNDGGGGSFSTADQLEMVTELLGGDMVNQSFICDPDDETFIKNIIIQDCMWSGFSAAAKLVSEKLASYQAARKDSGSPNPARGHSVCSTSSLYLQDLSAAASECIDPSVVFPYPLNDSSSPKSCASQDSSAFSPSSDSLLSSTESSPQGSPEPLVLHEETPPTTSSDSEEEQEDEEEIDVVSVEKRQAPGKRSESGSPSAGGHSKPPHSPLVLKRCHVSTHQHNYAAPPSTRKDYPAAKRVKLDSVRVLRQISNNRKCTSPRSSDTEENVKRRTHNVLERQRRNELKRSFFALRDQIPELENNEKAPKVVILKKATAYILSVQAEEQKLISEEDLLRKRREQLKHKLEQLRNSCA
Outline: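 After 24 h chemical treatment of HepG2 cells carrying multiplexed cis-regulated reporter constructs, reporter transcripts quantified by RT-PCR and capillary electrophoresis of fluorescent fragments. Gain or loss fitted against DMSO baseline.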

[6] = ATG_NF_kB_CIS: Attagene CIS-FACTORIAL HepG2 Assay for human Nuclear Factor Kappa B (NF-kB) (AID 2282991); details: HepG2 Attagene cis-factorial NF-kB reporter mRNA; actives raise or lower the signal
Outline: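 HepG2 cells transiently transfected with multiplexed cis-element reporter units measuring endogenous transcription factor activity; reporter mRNA read 24 h after dosing by RT-PCR, fluorescent labelling, HpaI digestion and capillary electrophoresis. Bidirectional fit against DMSO baseline.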

[7] = ATG_NRF2_ARE_CIS: Attagene CIS-FACTORIAL HepG2 Assay for human Nuclear Factor Erythroid 2 Related Factor 2 (NFR2) response to Antioxidant Response Elements (ARE) (AID 2282992); details: HepG2 Attagene ARE/NRF2 reporter, transcription factor activity; actives raise or lower the signal;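 for AC50: reporter mRNA level measured by RT-PCR and capillary electrophoresis fluorescence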
Outline: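 Using transiently transfected HepG2 cells exposed for 24 h, reporter mRNA levels were determined by RT-PCR with fluorescent primer extension and capillary electrophoresis, analysed for gain or loss of signal against DMSO.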

[8] = ATG_Oct_MLP_CIS: Attagene CIS-FACTORIAL HepG2 Assay for human Octamer-Binding Transcription Factor (Oct) (AID 2282993); details: HepG2 Attagene cis-factorial Oct reporter, mRNA; actives raise or lower the signal
Outline: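 Using HepG2 cells bearing transfected cis-reporter constructs, mRNA induction was read after 24 h by fluorescent RT-PCR and capillary electrophoresis, with DMSO defining baseline for gain- or loss-of-signal fits.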

[9] = target: Cellular tumor antigen p53 (Homo sapiens) (UniProt P04637); experiment: ATG_p53_CIS: Attagene CIS-FACTORIAL HepG2 Assay for human p53 Transcription Factor (AID 2282994); details: HepG2 p53 cis-element reporter, Attagene mRNA; actives raise or lower the signal
Cellular tumor antigen p53 (Homo sapiens), sequence (P04637 whole entry, looked up, the tested form may be a part): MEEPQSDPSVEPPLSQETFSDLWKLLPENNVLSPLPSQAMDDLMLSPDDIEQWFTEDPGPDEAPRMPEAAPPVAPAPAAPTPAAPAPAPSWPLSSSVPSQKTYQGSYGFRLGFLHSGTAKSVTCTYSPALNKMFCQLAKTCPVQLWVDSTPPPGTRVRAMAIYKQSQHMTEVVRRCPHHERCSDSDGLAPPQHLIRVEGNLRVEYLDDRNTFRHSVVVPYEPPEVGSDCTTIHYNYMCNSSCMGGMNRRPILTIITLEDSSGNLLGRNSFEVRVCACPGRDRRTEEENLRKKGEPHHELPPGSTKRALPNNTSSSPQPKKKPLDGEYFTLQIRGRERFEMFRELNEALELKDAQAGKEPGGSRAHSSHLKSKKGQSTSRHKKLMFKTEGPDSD
Outline: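 In HepG2 cells, reporter transcription units under cis-regulatory promoters were transiently introduced. Following 24 h treatment, RNA was processed to labelled, digested cDNA fragments read by capillary electrophoresis; fitting was bidirectional versus DMSO.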

[10] = BSK_3C_TissueFactor: BioMAP Diversity Plus: 3C Assay for Tissue Factor Biomarker Activity (AID 2282997); details: BioMAP 3C HUVEC, tissue factor biomarker readout; actives raise or lower the signal
Outline: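 After a 24 h chemical exposure of primary human umbilical vein endothelial cells, Tissue Factor levels were quantified by ELISA.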

[11] = BSK_3C_uPAR: BioMAP Diversity Plus: 3C Assay for Urokinase-type plasminogen activator receptor (uPAR) Biomarker Activity (AID 2282998); details: BioMAP 3C HUVEC, uPAR biomarker ELISA; actives raise or lower the signal
Outline: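 In this endothelial cell-based assay, human umbilical vein primary cells were treated with chemicals and harvested at 24 h. uPAR was quantified using ELISA, with gains or losses fitted relative to DMSO controls.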

[12] = BSK_3C_VCAM1: BioMAP Diversity Plus: 3C Assay for Vascular cell adhesion molecule 1 (VCAM1) Biomarker Activity (AID 2282999); details: BioMAP 3C HUVEC, VCAM1 ELISA, cytokine-stimulated; actives raise or lower the signal
Outline: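 Activity fitted in both directions relative to DMSO, with ELISA measurement of the surface marker on primary HUVEC (3C) at 24 h post-treatment; parallel SRB staining (0.1% SRB, TCA-fixed, 560 nm) flagged overt cytotoxicity.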

[13] = BSK_4H_Eotaxin3: BioMAP Diversity Plus: 4H Assay for Eotaxin 3 Biomarker Activity (AID 2283000); details: primary human endothelial cells (HUVEC); actives raise or lower the signal
Outline: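 Chemicals were added to human umbilical vein endothelium cultures, and Eotaxin-3 was quantified by ELISA at 24 h. Values were derived by bidirectional fitting with DMSO serving as negative control and activity baseline.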

[14] = target: human Peroxisome Proliferator-activated Receptor alpha (PPARa), PPARA (gene 5465) (UniProt Q07869); experiment: ATG_PPARa_TRANS: Attagene TRANS-FACTORIAL HepG2 Assay for human Peroxisome Proliferator-activated Receptor alpha (PPARa) (AID 2283001; active = hit-call score of the fitted dose curve at least 0.9, where 1 is the maximum;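 for AC50: potency for gain of reporter signal over DMSO so agonist or activator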)
human Peroxisome Proliferator-activated Receptor alpha (PPARa), PPARA (gene 5465), sequence (Q07869 whole entry, looked up, the tested form may be a part): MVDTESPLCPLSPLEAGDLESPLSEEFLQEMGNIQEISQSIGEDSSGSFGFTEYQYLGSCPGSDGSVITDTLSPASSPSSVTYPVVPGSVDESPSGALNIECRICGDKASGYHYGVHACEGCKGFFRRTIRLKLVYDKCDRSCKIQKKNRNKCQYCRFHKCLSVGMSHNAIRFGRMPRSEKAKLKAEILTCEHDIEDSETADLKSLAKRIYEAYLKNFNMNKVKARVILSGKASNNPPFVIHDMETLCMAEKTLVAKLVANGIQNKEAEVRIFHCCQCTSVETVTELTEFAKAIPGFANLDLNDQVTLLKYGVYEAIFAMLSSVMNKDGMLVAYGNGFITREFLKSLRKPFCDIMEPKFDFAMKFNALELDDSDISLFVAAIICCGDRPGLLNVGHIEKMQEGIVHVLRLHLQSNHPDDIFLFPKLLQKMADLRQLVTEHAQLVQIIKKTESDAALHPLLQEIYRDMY
Outline: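 Reporter transcripts quantified by RT-PCR plus capillary electrophoresis after 24 h treatment, fitted upward relative to DMSO. Cells: human HepG2 transiently carrying multiple GAL4-UAS reporter units driven by NR-Gal4 chimeras.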

[15] = target: human Peroxisome Proliferator-activated Receptor delta (PPARd), PPARD (gene 5467) (UniProt Q03181); experiment: ATG_PPARd_TRANS: Attagene TRANS-FACTORIAL HepG2 Assay for human Peroxisome Proliferator-activated Receptor delta (PPARd) (AID 2283002; active = hit-call score of the fitted dose curve at least 0.9, where 1 is the maximum)
human Peroxisome Proliferator-activated Receptor delta (PPARd), PPARD (gene 5467), sequence (Q03181 whole entry, looked up, the tested form may be a part): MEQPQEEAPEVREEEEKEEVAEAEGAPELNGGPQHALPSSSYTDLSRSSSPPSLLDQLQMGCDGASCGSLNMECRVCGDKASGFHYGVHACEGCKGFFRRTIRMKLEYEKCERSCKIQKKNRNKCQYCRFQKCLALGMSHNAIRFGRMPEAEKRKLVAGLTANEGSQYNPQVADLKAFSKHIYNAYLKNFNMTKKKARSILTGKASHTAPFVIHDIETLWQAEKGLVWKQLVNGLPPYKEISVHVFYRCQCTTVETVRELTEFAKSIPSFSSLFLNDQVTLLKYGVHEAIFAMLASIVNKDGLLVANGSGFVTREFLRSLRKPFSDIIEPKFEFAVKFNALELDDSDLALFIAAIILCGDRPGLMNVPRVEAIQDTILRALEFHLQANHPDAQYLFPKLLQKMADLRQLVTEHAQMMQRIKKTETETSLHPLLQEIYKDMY
Outline: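 Read-out is induced reporter mRNA, quantified by RT-PCR with fluorescent labelling and capillary electrophoresis after 24 h dosing. Cells are HepG2 transiently carrying multiple GAL4-UAS reporter units driven by exogenous NR-GAL4 chimeras; DMSO serves as baseline.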

[16] = read-out: Intercellular Adhesion Molecule 1 (ICAM1), ICAM1 (gene 3383); experiment: BSK_3C_ICAM1: BioMAP Diversity Plus: 3C Assay for Intercellular Adhesion Molecule 1 (ICAM1) Biomarker Activity (AID 2283003); details: primary human endothelial cells (HUVEC); actives raise or lower the signal
Outline: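 Chemicals are dosed onto primary human umbilical vein endothelium (3C system). After 24 h, ICAM-1 is measured by ELISA, and responses are fitted bidirectionally relative to DMSO.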

[17] = target: human Retinoic Acid Receptor beta (RARb), RARB (gene 5915) (UniProt P10826); experiment: ATG_RARb_TRANS: Attagene TRANS-FACTORIAL HepG2 Assay for human Retinoic Acid Receptor beta (AID 2283004; active = hit-call score of the fitted dose curve at least 0.9, where 1 is the maximum)
human Retinoic Acid Receptor beta (RARb), RARB (gene 5915), sequence (P10826 whole entry, looked up): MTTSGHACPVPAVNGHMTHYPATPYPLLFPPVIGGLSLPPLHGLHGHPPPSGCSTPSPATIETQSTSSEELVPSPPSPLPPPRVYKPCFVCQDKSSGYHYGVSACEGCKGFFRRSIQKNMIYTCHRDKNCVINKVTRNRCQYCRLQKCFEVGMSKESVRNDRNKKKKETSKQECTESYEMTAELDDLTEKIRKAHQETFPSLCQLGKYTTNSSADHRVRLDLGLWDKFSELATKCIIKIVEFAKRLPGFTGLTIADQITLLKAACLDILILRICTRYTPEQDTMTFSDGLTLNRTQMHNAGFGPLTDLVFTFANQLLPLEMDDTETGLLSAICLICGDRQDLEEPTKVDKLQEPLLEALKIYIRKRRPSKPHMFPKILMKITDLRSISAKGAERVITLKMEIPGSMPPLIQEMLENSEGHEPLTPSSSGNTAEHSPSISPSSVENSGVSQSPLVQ
Outline: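 Transient transfection of HepG2 with multiple reporter units → chemical dosing, 24 h → total RNA isolation → RT with oligo(dT) → reporter-specific PCR, 6-FAM primer extension, HpaI digest → capillary electrophoresis. Positive direction vs DMSO control.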

[18] = target: Nuclear respiratory factor 1 (Homo sapiens) (UniProt Q16656); experiment: ATG_NRF1_CIS: Attagene CIS-FACTORIAL HepG2 Assay for human Nuclear Respiratory Factor 1 (NRF1) Orphan Gene (AID 2282987); details: HepG2 NRF1 cis-element reporter, Attagene multiplex; actives raise or lower the signal
Nuclear respiratory factor 1 (Homo sapiens), sequence (Q16656 whole entry, looked up): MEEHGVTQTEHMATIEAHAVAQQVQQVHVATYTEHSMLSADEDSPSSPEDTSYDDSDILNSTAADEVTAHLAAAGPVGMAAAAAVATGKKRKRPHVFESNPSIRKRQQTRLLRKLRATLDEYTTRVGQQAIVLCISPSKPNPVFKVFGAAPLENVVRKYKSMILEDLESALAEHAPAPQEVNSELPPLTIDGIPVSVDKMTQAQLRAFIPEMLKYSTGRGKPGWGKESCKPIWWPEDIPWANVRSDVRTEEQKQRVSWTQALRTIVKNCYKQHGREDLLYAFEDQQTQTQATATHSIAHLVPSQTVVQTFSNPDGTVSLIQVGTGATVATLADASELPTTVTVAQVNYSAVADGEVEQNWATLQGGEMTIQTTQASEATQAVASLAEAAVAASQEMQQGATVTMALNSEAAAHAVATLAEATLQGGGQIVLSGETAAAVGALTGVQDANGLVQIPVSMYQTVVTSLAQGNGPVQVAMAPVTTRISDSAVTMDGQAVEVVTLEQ
Outline: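 HepG2 cells transiently transfected with multiple reporter transcription units under cis-regulatory promoter control, so endogenous transcription-factor activity is read. After 24 h compound exposure, reporter mRNA quantified by RT-PCR, fluorescent labelling, HpaI digestion and capillary electrophoresis; bidirectional fitting versus DMSO.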

[19] = ATG_M_32_TRANS: Attagene TRANS-FACTORIAL HepG2 Assay for M32 Transcription Factor (Internal Marker) (AID 2282984; active = hit-call score of the fitted dose curve at least 0.9, where 1 is the maximum;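 note: transcript level of a background control reporter unit measured by RT-PCR and capillary electrophoresis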); details: HepG2 Attagene TRANS M32 internal marker reporter
Outline: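 Internal background reporter in transfected HepG2: after 24 h chemical exposure, RNA reverse-transcribed, reporter cDNA amplified, fluorescently labelled and HpaI-cut, then sized by capillary electrophoresis. Gain of signal fitted against DMSO control.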

Measured: AC50

CCCCCCCCc1ccc(O)cc1
active: [7] 11.2 µM | [10] 32.2 µM | [11] 37.2 µM | [12] 31.9 µM | [13] 33.5 µM | [14] 24.8 µM | [16] 35.6 µM
inactive: [1] | [2] | [3] | [4] | [5] | [6] | [7] | [8] | [9] | [14] | [15] | [17]

CCOP(=S)(OCC)SCSP(=S)(OCC)OCC
not listed: [5] | [12] | [14] | [15] | [19]
inactive: all other assays above

Nc1cccc(Cl)c1
inactive: [19] | [2] | [3] | [4] | [5] | [6] | [7] | [8] | [9] | [14]

COc1ccc(C=O)cc1
not listed: [2] | [10] | [11] | [12] | [13] | [16] | [17] | [19]
inactive: all other assays above

O=P(O)(O)CN(CP(=O)(O)O)CP(=O)(O)O
not listed: [1] | [10] | [11] | [12] | [13] | [14] | [16] | [17]
inactive: all other assays above

CC(=O)[O][Hg][c]1ccccc1
active: [4] 3.71 µM | [7] 2.24 µM | [8] 2.5 µM | [10] 2.59 µM | [11] 1.17 µM | [16] 2.69 µM
not listed: [2] | [12] | [13] | [17] | [19]
inactive: all other assays above

NC(=O)O
not listed: [1] | [15] | [17]
inactive: all other assays above

CCN(CC)C(=O)Cl
inactive: [1] | [3] | [18] | [4] | [5] | [6] | [7] | [8] | [9]

Oc1cccc2cccnc12
active: [7] 15.3 µM and 1.64 µM | [8] 167 µM | [12] 10.4 µM
inactive: [1] | [3] | [4] | [5] | [8] | [9] | [10] | [11] | [14] | [15] | [16]

Cl/C=C/Cl
inactive: [1] | [3] | [4] | [5] | [6] | [7] | [8] | [9]
